GDH-TPI inh = GDH-TPI coupled enzyme inhibition counter-screen; GDH-TPI coupled enzyme counterscreen, NADH absorbance; inhibition, % at 4.8 µM; 1.2% of 360,000 active; in the data active = inhibition above about 30%;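 also: 0% = DMSO wells and 100% = wells lacking the enzyme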
Mtb FBA inh = Mtb fructose-bisphosphate aldolase inhibition | purified M. tuberculosis FBA, fluorescence read-out | inhibition, % at 1 µM | 2.3% of 360,000 active; in the data active = inhibition above about 27%;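 also: 0% = vehicle and 100% = reference inhibitor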
Target sequence (P9WQA3 whole entry, looked up): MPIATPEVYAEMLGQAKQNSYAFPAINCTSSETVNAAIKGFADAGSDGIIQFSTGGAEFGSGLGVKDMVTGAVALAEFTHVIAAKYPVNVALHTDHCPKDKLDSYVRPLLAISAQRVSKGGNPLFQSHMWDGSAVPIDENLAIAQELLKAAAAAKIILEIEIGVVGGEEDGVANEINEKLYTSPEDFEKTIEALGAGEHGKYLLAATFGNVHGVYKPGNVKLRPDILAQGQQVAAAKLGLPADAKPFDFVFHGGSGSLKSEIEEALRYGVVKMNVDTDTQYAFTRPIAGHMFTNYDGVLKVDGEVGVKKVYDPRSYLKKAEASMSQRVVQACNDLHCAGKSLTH
BioA inh = inhibitors of Mycobacterium tuberculosis BioA enzyme. 0.096% of 360,000 active. AID 602481. inhibition, % at 9.99 µM. purified M. tuberculosis BioA enzyme, plate reader; in the data active = inhibition above about 40%
BH1578 lux ind = induces V. cholerae light production without autoinducers; AID 588436; V. cholerae BH1578 lux reporter, luminescence, 6 h; activation, % at 18.7 µM; 0.16% of 350,000 active; in the data active = activation mostly above about 9.7%, no sharp cut-off
Starred values were filed as active, the others as inactive; i = inactive; x = no result given; + = active, no number. An excerpt weighted towards active compounds, which were near 3% of everything screened.

SMILES | GDH-TPI inh | Mtb FBA inh | BioA inh | BH1578 lux ind
CC(/C=N/NC(=O)c1ccccc1C)=C\c1ccccc1 | 16 | -1 | 2 | -1
Cc1cccn2c(=O)c3cc(S(=O)(=O)c4ccccc4)c(=N)n(Cc4ccc(F)cc4)c3nc12 | 6 | 3 | 0 | -1
Cc1cc(C)c2oc(=O)cc(CN3CCOCC3)c2c1 | 6 | 0 | -1 | x
CN1CCN(CCCNC(=O)c2ccc3c(c2)N(Cc2ccccc2)CCS3)CC1 | 9 | 190* | 2 | 0
Cc1nc(Nc2ccc(C(=O)O)cc2)sc1-c1ccccc1 | 37* | -2 | x | 0
CCN(CC)CCOc1ccc(C=NNc2nc3c([nH]2)c(=O)n(C)c(=O)n3C)cc1 | 44* | 0 | 1 | i
CCN(CC)c1ccc(/C=C2\C(=O)NC(=O)N(Cc3ccco3)C2=O)cc1 | 31* | -10 | x | i
Cc1c(OC(=O)CNC(=O)OC(C)(C)C)ccc2c3c(c(=O)oc12)CCC3 | 5 | 122* | -1 | i
CCOC(=O)c1cnc2ccc(C(=O)OC)cc2c1NCCCN1CCOCC1 | 53* | 19 | 0 | 0
Cc1noc(C)c1NC(=O)N(C)C[C@@H]1Oc2ccc(NC(=O)C3CCCCC3)cc2CC(=O)N([C@@H](C)CO)C[C@H]1C | x | x | 1 | x
Cc1ccc(S(=O)(=O)c2c(N)n(NC(=O)C3CC3)c3nc4ccccc4nc23)cc1 | 23 | 181* | 1 | i
C[C@H]1CN([C@@H](C)CO)C(=O)c2cc(NC(=O)Cn3cnnn3)ccc2O[C@@H]1CN(C)Cc1ccc(Cl)c(Cl)c1 | x | x | -3 | x
CNc1nc2c(c(=O)[nH]c(=O)n2C)n1CCCc1ccccc1 | 1 | 1 | 0 | -1
O=C(NN=Cc1ccc(O)cc1)c1ccccc1NS(=O)(=O)c1cccs1 | 37* | 4 | 0 | 0
COC(=O)c1c(CC[C@@H](CO)NC(=O)N[C@@H](Cc2ccccc2)Cn2cc(C3(O)CCCC3)nn2)oc(C(=O)N2CCOCC2)c1C(=O)OC | x | x | 0 | x
N#CC1=C2Sc3ccccc3N2CCCC1=O | 34* | -2 | -1 | i
C[C@H]1CCCCO[C@H](CN(C)C(=O)Cc2ccccc2)[C@@H](C)CN([C@@H](C)CO)C(=O)c2cc(NC(=O)Cc3ccccc3)ccc2O1 | x | x | -1 | x
COc1ccc(S(=O)(=O)Nc2ccc3c(c2)C(=O)N([C@@H](C)CO)C[C@H](C)[C@@H](CN(C)C(=O)NC2CCCCC2)OCCCC[C@@H](C)O3)cc1 | x | x | -2 | x
CCc1ccc(/C=N/NC(=O)c2cc(-c3ccccc3OC)nc3ccccc23)s1 | 12 | -2 | -1 | -15
Cc1noc(C)c1S(=O)(=O)Nc1ccc2c(c1)C(=O)N([C@@H](C)CO)C[C@@H](C)[C@@H](CN(C)S(=O)(=O)c1cccs1)OCCCC[C@@H](C)O2 | x | x | -2 | x
Cc1[nH]c2ccccc2c1/C=N/NC(N)=S | 37* | -1 | x | 0
CC1(CC(=O)N/N=C/c2ccc(-c3cccc(C(F)(F)F)c3)o2)OCCO1 | 37* | -2 | 9 | 0
COc1ccc(/C=C/c2cc(C(=O)O)c3ccccc3n2)cc1 | 32* | 3 | -1 | i
O=C(C[C@@H]1C=C[C@@H](NC(=O)Nc2ccc(C(F)(F)F)cc2)[C@H](CO)O1)NCCN1CCCC1 | x | x | 0 | x
O=C(O)c1cc(-c2cccs2)nc2ccc(F)cc12 | 12 | + | 0 | 0
SMILES | GDH-TPI inh | Mtb FBA inh | BioA inh | BH1578 lux ind
Cc1nc(NC(=O)c2ccco2)sc1C(=O)Nc1ccc(Br)cc1 | 52* | 11 | -1 | -9
C[C@@H]1CN([C@H](C)CO)C(=O)c2cc(NC(=O)Nc3ccc(C(F)(F)F)cc3)ccc2O[C@H]1CN(C)CC1CCCCC1 | x | x | -1 | x
CN1CCc2c(sc3c2C(=O)NC(/C=C/c2ccco2)N3)C1 (configuration not stated) | 37* | 0 | -4 | -1
COc1ccc(/C=N/NC(=S)Nc2c(C)n(C)n(-c3ccccc3)c2=O)cc1OC | 28 | -1 | x | 1
O=C(C[C@@H]1CC[C@@H]2[C@H](COC[C@@H](O)CN2Cc2nccs2)O1)NCc1ccc(F)cc1 | x | x | 0 | x
COc1ccc(NC(=O)N(C)C[C@@H]2Oc3ccc(N(C)C)cc3CC(=O)N([C@@H](C)CO)C[C@@H]2C)cc1 | x | x | -3 | x
COc1cccc(C(=O)C2CCCN(C(=O)c3ccccc3Cl)C2)c1 (configuration not stated) | -1 | -5 | 1 | 0
O=C1CCCC/C1=C\Nc1ccc(O)cc1 | 33* | 2 | -4 | 0
CCC(c1nnnn1Cc1ccc(F)cc1)N(CCCO)Cc1cc2cc3c(cc2[nH]c1=O)OCO3 (configuration not stated) | 35* | 13 | -2 | i
COc1cccc(/C=N/n2c(N)c(S(=O)(=O)c3cccs3)c3nc4ccccc4nc32)c1 | 3 | 3 | -1 | x
CCOc1ccc2c(c1)c(N=NC(N)=S)c(O)n2C | 31* | -1 | 0 | i
Cc1nc(N)sc1C(=O)N/N=C/c1ccccc1[N+](=O)[O-] | 22 | 2 | -4 | 0
COc1ccc(/C=C2\SC(=O)N(CCNC(=O)CCS(=O)(=O)c3ccc(C)cc3)C2=O)cc1 | 33* | 3 | x | 0
C[C@@H]1CN([C@@H](C)CO)C(=O)Cc2cc(N(C)C)ccc2O[C@H]1CN(C)C | x | x | 0 | x
COc1cc2nc(N(C)C)nc(N)c2cc1OC | 10 | 80* | 0 | i
COc1ccc(CN(C)C[C@@H]2Oc3ccc(NC(=O)Nc4cccc5ccccc45)cc3CC(=O)N([C@H](C)CO)C[C@@H]2C)cc1 | x | x | -1 | x
COc1ccc(Cc2nnc(N/N=C/c3ccc(N(C)C)cc3)[nH]c2=O)cc1OC | 78* | -2 | x | i
CNC[C@H]1Oc2ccc(NC(=O)Nc3cccc4ccccc34)cc2C(=O)N([C@H](C)CO)C[C@@H]1C | x | x | -5 | x
COc1ccc(NC(=O)C2(C)Cc3c(-c4ccc(NC(C)=O)cc4)ccnc3O2)cc1 (configuration not stated) | -8 | 1 | 11 | -1
c1ccc2nc(-c3ccc(N4CCOCC4)cc3)ccc2c1 | 33* | 13 | x | 0
Cc1ccc2c(CN3CCC(C)CC3)cc(=O)oc2c1 | 7 | 5 | 2 | 1
CCN(CC)CCNC(=O)c1cc2cc3ccc(OC)cc3nc2o1 | 27 | + | 12 | 0
CC(Oc1cc2oc(=O)c3c(c2cc1Cl)CCC3)C(=O)NCCCN1CCCC1=O (configuration not stated) | 17 | 8 | 16 | i
Cc1ccc(-c2cc(C(F)(F)F)c(C#N)c(=O)[nH]2)cc1 | 17 | 139* | 2 | 1
O=C(CN1C(=O)S/C(=C\c2ccccc2)C1=O)NNC(=O)c1ccccc1O | 31* | 1 | x | i
SMILES | GDH-TPI inh | Mtb FBA inh | BioA inh | BH1578 lux ind
O=[N+]([O-])c1cc(/C=N/n2cnnc2)ccc1N1CCCC1 | 37* | -3 | 6 | i
COc1cc(/C=C/c2[nH]c(=O)[nH]c(=O)c2[N+](=O)[O-])cc(OC)c1O | 31* | -4 | 3 | 0
Cc1ccc(S(=O)(=O)CCC(=O)OCC(=O)c2cc(C)ccc2C)cc1 | 1 | 0 | x | i
CCOc1ccc(-n2c(N)c(C(=O)NCc3ccco3)c3nc4ccccc4nc32)cc1 | 18 | 52* | 1 | 0
C[C@@H]1CN([C@@H](C)CO)S(=O)(=O)c2ccc(C#Cc3ccccn3)cc2O[C@@H]1CN(C)CC1CC1 | x | x | 1 | x
C[C@@H]1CN([C@H](C)CO)C(=O)c2cc(-c3ccc(C#N)cc3)cnc2O[C@H]1CN(C)CC1CCCC1 | x | x | -1 | x
CCN(CC)Cc1c(O)ccc2c(-c3ccccc3)cc(=O)oc12 | 18 | 7 | x | 0
COCC(=O)N1C[C@@H](C)[C@H](OC)CN(C)C(=O)c2cc(NC(=O)NC(C)C)ccc2OC[C@H]1C | x | x | -1 | x
